About 79,000 compounds went through this panel and 15% of them were active in at least one assay; those are over-represented in the sample as a whole. Calls of active or inactive are those of the source. No stated cut-off is given here; in the data, active means growth inhibition above about 70%; inactive means the rest.
Tests used:
[1] = NCI Yeast Anticancer Drug Screen. Data for the rad52 strain (AID 147);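 further: 0% = growth of vehicle-treated control cultures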; details: S. cerevisiae rad52 mutant growth inhibition, stronger effect = higher value
Procedure, shortened: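 Measured: yeast growth inhibition. System: strain with a defined DNA damage repair alteration. Reference: vehicle-treated control cultures.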

[2] = NCI Yeast Anticancer Drug Screen. Data for the wt1 strain (AID 149);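 further: 0% = growth of vehicle-treated wt1 cultures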; details: S. cerevisiae wt1 strain (SPY 50644) growth inhibition, stronger effect = higher value
Procedure, shortened: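 Vehicle-normalised growth inhibition; strain wt1; compound exposure.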

[3] = NCI Yeast Anticancer Drug Screen. Data for the rad50EPP+ strain (AID 151);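 further: 0% = growth of vehicle-treated control cultures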; details: S. cerevisiae rad50 mutant strain, stronger effect = higher value
Procedure, shortened: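 One strain with a rad50 alteration (rad50EPP+) was compound-treated, its growth then compared to that of vehicle controls.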

[4] = NCI Yeast Anticancer Drug Screen. Data for the mgt1 strain (AID 153); details: S. cerevisiae mgt1 mutant growth inhibition, stronger effect = higher value
Procedure, shortened: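 After exposure of the mgt1 yeast mutant to compound, growth was measured and reported as inhibition compared with vehicle controls.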

[5] = NCI Yeast Anticancer Drug Screen. Data for the rad50 strain (AID 155);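 further: 0% = growth of vehicle-only cultures of the same strain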; details: S. cerevisiae rad50 strain growth inhibition, stronger effect = higher value
Procedure, shortened: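 A DNA repair-deficient yeast mutant serves as the test organism; compound-induced growth inhibition is calculated against vehicle-treated cells.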

[6] = NCI Yeast Anticancer Drug Screen. Data for the mec2-1 strain (AID 157); details: S. cerevisiae mec2-1 strain, stronger effect = higher value
Procedure, shortened: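 Test agents were screened against the mec2-1 yeast strain, with defined DNA repair or cell cycle alteration. Growth was scored as inhibition against vehicle-only controls.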

[7] = NCI Yeast Anticancer Drug Screen. Data for the rad14 strain (AID 159);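 further: 0% = growth of vehicle-treated control cultures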; details: S. cerevisiae rad14 strain growth inhibition, stronger effect = higher value
Procedure, shortened: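 Vehicle-treated cultures served as the baseline for growth inhibition of a DNA repair-mutant yeast strain exposed to each compound.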

[8] = NCI Yeast Anticancer Drug Screen. Data for the sgs1 mgt1 strain (AID 161);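 further: 0% = growth of cultures given vehicle only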; details: S. cerevisiae sgs1 mgt1 strain, stronger effect = higher value
Procedure, shortened: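 Genetically altered yeast, compound exposure, growth inhibition relative to vehicle.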

[9] = NCI Yeast Anticancer Drug Screen. Data for the CLN2oe strain (AID 163);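 further: 0% = growth of vehicle-only control cultures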; details: S. cerevisiae CLN2oe strain, stronger effect = higher value
Procedure, shortened: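 Here, growth inhibition in a cell-cycle-altered yeast strain after compound exposure was quantified against vehicle control growth.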

[10] = NCI Yeast Anticancer Drug Screen. Data for the cln2 rad14 strain (AID 165);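 further: 0% = growth equal to vehicle treated cultures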; details: S. cerevisiae cln2 rad14 strain, stronger effect = higher value
Procedure, shortened: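 Growth of compound-exposed yeast (cln2 rad14 genotype) measured and expressed as inhibition relative to vehicle.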

[11] = NCI Yeast Anticancer Drug Screen. Data for the bub3 strain (AID 167); details: S. cerevisiae bub3 mutant strain, stronger effect = higher value
Procedure, shortened: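 Inhibition values come from growth of compound-treated mutant yeast normalised to vehicle-treated controls.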

[12] = NCI Yeast Anticancer Drug Screen. Data for the wt2 strain (AID 169);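 further: 0% = growth of vehicle-treated yeast cultures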; details: S. cerevisiae wt2 strain growth inhibition, stronger effect = higher value
Procedure, shortened: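 Genetically defined yeast strains from a DNA-repair/cell-cycle panel were used. Compound-exposed yeast growth was measured, and the inhibition was calculated relative to vehicle treatment.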

[13] = NCI Yeast Anticancer Drug Screen. Data for the mlh1 strain (AID 171);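 further: 0% = growth of vehicle-treated control cultures of the same strain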; details: S. cerevisiae mlh1 strain growth inhibition, stronger effect = higher value
Procedure, shortened: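 Here the genetically defined yeast mutant is grown with each compound, and the extent to which its growth falls below that of vehicle-exposed cells is reported.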

[14] = NCI Yeast Anticancer Drug Screen. Data for the sgs1 strain (AID 173);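 further: 0% = growth of vehicle-only control cultures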; details: S. cerevisiae sgs1 mutant, stronger effect = higher value
Procedure, shortened: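 Relative growth inhibition, referenced to vehicle, was determined in a yeast strain with a defined alteration affecting DNA damage repair or cell cycle control after compound exposure.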

[15] = NCI Yeast Anticancer Drug Screen. Data for the mlh1 rad18 strain (AID 175); details: S. cerevisiae mlh1 rad18 strain growth inhibition, stronger effect = higher value
Procedure, shortened: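 In this whole-cell yeast screen, a strain with altered DNA damage repair is challenged with compound, and its growth is measured against matched vehicle-treated controls.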

[16] = NCI Yeast Anticancer Drug Screen. Data for the rad18 strain (AID 177); details: S. cerevisiae rad18 mutant growth inhibition, stronger effect = higher value
Procedure, shortened: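 Screen uses a yeast strain with a defined lesion in DNA damage repair; compound effect is read as loss of growth compared to untreated vehicle cultures.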

[17] = at 5.0 µM (retest, dose inferred, filed as 0.5)
[18] = at 50.0 µM (retest, dose inferred, filed as 5.0)

Measured: growth inhibition

COc1ccc(NC(=O)CC2SC(=Nc3ccccc3C)NC2=O)c([N+](=O)[O-])c1 (stereo not drawn)
inactive: [1]; at 1.2 µM 0% | [1]; at 3.7 µM -2% | [1]; at 11.0 µM 2% | [1]; at 33.0 µM 13% | [2]; at 1.2 µM -1% | [2]; at 3.7 µM -1% | [2]; at 11.0 µM 1% | [2]; at 33.0 µM 10% | [2]; at 100.0 µM 36% | [3]; at 1.2 µM -2% | [3]; at 3.7 µM -2% | [3]; at 11.0 µM 1% | [3]; at 33.0 µM 28% | [4]; at 1.2 µM -2% | [4]; at 3.7 µM 1% | [4]; at 11.0 µM 1% | [4]; at 33.0 µM 12% | [5]; at 1.2 µM 1% | [5]; at 3.7 µM -44% | [5]; [17] 0% | [5]; at 11.0 µM 26% | [5]; at 33.0 µM 18% | [5]; [18] 69% | [5]; at 50.0 µM 56.7% | [6]; at 1.2 µM 1% | [6]; at 3.7 µM 1% | [6]; [17] -17% | [6]; at 11.0 µM 4% | [6]; at 33.0 µM 15% | [6]; [18] 66% | [7]; at 1.2 µM -2% | [7]; at 3.7 µM -2% | [7]; at 11.0 µM 1% | [7]; at 33.0 µM 10% | [8]; [17] 2% | [9]; at 1.2 µM 0% | [9]; at 3.7 µM -4% | [9]; at 11.0 µM 0% | [9]; at 33.0 µM -6% | [9]; at 100.0 µM 16% | [10]; [17] -2% | [10]; [18] 22% | [10]; at 50.0 µM 32.2% | [11]; at 1.2 µM 2% | [11]; at 3.7 µM -1% | [11]; [17] -8% | [11]; at 11.0 µM -5% | [11]; at 33.0 µM 6% | [11]; at 50.0 µM 34.7% | [12]; at 1.2 µM -1% | [12]; at 3.7 µM 7% | [12]; at 11.0 µM 1% | [12]; at 33.0 µM 11% | [13]; at 1.2 µM 0% | [13]; at 3.7 µM -1% | [13]; at 11.0 µM 0% | [13]; at 33.0 µM 11% | [14]; at 1.2 µM -2% | [14]; at 3.7 µM 1% | [14]; at 11.0 µM 9% | [14]; at 33.0 µM 37% | [15]; [17] -1% | [15]; [18] 53% | [16]; at 1.2 µM -1% | [16]; at 3.7 µM 4% | [16]; at 11.0 µM 6% | [16]; at 33.0 µM 41%
active: [1]; at 100.0 µM 75% | [3]; at 100.0 µM 80% | [4]; at 100.0 µM 99% | [5]; at 100.0 µM 98% | [6]; at 50.0 µM 72.2% | [6]; at 100.0 µM 97% | [7]; at 100.0 µM 97% | [8]; [18] 74% | [8]; at 50.0 µM 72.9% | [11]; [18] 71% | [11]; at 100.0 µM 97% | [12]; at 100.0 µM 92% | [13]; at 100.0 µM 99% | [14]; at 100.0 µM 99% | [15]; at 50.0 µM 74% | [16]; at 100.0 µM 98%

O=C(Oc1ccc2c(c1)CN(Cc1ccccc1)CO2)c1ccccc1
inactive: [1]; at 1.2 µM -3% | [1]; at 3.7 µM 4% | [1]; at 11.0 µM 8% | [1]; at 33.0 µM 18% | [1]; at 100.0 µM 38% | [2]; at 1.2 µM 2% | [2]; at 3.7 µM 4% | [2]; at 11.0 µM 8% | [2]; at 33.0 µM 13% | [2]; at 100.0 µM 10% | [3]; at 1.2 µM -4% | [3]; at 3.7 µM -3% | [3]; at 11.0 µM 4% | [3]; at 33.0 µM 6% | [3]; at 100.0 µM 22% | [4]; at 1.2 µM -1% | [4]; at 3.7 µM 0% | [4]; at 11.0 µM 2% | [4]; at 33.0 µM 10% | [4]; at 100.0 µM 39% | [5]; at 1.2 µM 2% | [5]; at 3.7 µM 2% | [5]; [17] -1% | [5]; at 11.0 µM 17% | [5]; at 33.0 µM 4% | [5]; [18] 46% | [5]; at 100.0 µM 32% | [6]; at 1.2 µM -2% | [6]; at 3.7 µM 0% | [6]; [17] -15% | [6]; at 11.0 µM 3% | [6]; at 33.0 µM 8% | [6]; [18] 3% | [6]; at 50.0 µM 25.1% | [6]; at 100.0 µM 26% | [7]; at 1.2 µM 4% | [7]; at 3.7 µM 11% | [7]; at 11.0 µM 24% | [7]; at 33.0 µM 40% | [8]; [17] 19% | [8]; [18] 40% | [9]; at 1.2 µM -5% | [9]; at 3.7 µM -5% | [9]; at 11.0 µM -1% | [9]; at 33.0 µM 16% | [9]; at 100.0 µM 42% | [10]; [17] -16% | [10]; [18] 39% | [10]; at 50.0 µM 21.9% | [11]; at 1.2 µM -4% | [11]; at 3.7 µM -2% | [11]; [17] -6% | [11]; at 11.0 µM -29% | [11]; at 33.0 µM 31% | [11]; [18] 46% | [11]; at 100.0 µM 35% | [12]; at 1.2 µM -1% | [12]; at 3.7 µM 3% | [12]; at 11.0 µM 7% | [12]; at 33.0 µM 23% | [12]; at 100.0 µM 40% | [13]; at 1.2 µM 6% | [13]; at 3.7 µM 3% | [13]; at 11.0 µM 7% | [13]; at 33.0 µM 4% | [13]; at 100.0 µM 37% | [14]; at 1.2 µM 4% | [14]; at 3.7 µM 9% | [14]; at 11.0 µM 17% | [14]; at 33.0 µM 42% | [16]; at 1.2 µM 17% | [16]; at 3.7 µM 15% | [16]; at 11.0 µM 19% | [16]; at 33.0 µM 28%
active: [5]; at 50.0 µM 79.2% | [7]; at 100.0 µM 87% | [8]; at 50.0 µM 77.2% | [11]; at 50.0 µM 72.7% | [14]; at 100.0 µM 70% | [16]; at 100.0 µM 72%
